A selection: hits, their analogues and other compounds. The true share with any hit is near 2.1%.
SIRT5 block: SIRT5 desuccinylase inhibitors, primary screen, biochemical, fluorescence imaging, single point, set 5; NAD-dependent protein deacylase sirtuin-5, mitochondrial (Homo sapiens), Q9NXA8; Purified SirT5, succinyl-peptide AMC, trypsin-coupled fluorescence; inhibition, % at 15 µM; 330,000 compounds, 1.1% hits; AID 652115, 2013; in the data active means inhibition above about 15%
Target sequence (Q9NXA8 whole entry, looked up): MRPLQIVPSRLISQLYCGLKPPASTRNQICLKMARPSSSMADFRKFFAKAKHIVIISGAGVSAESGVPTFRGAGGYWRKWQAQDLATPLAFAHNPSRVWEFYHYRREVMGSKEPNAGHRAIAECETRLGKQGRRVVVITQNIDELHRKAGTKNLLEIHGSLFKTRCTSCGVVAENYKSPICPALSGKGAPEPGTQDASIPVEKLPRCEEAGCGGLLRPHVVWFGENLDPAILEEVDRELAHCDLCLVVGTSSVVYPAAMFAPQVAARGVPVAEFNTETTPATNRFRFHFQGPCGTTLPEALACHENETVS
NSD2 inh: NSD2 histone methyltransferase inhibitors, primary screen, biochemical, AlphaScreen, single concentration, set 2 | AID 743445, 2014 | NSD2 peptide methylation, 120 min | inhibition, % at 12.5 µM | 310,000 compounds, 0.54% hits | Histone-lysine N-methyltransferase NSD2 (Homo sapiens), O96028; in the data active means inhibition above about 50%
CASP6 VEID inh: human caspase-6 inhibitors, primary screen, biochemical, VEID-R110 fluorescence, single point, set 2; P55212; purified caspase-6, Z-VEID-R110 cleavage fluorescence; inhibition, % at 12.5 µM; 350,000 compounds, 0.53% hits;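 active means mean inhibition across replicates at least about 35%, with every replicate also reaching that limit, limit read from the data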
Target sequence (P55212 24-179 limits assumed): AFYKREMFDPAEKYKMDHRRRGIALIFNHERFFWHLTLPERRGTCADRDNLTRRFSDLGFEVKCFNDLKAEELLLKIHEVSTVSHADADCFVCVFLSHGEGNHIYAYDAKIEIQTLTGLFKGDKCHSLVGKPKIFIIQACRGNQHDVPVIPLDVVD
Target sequence (P55212 194-293 limits assumed): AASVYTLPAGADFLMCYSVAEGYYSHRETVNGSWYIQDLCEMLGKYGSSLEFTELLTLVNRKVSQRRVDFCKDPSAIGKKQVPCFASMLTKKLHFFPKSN
PfHsp90 set2: growth inhibition of PfHsp90-expressing yeast, primary screen, antimalarial PfHsp90 inhibitor project, S. cerevisiae, BacTiter-Glo luminescence, single point, set 2; inhibition, % at 9.4 µM; BacTiter-Glo ATP, 48 h; yeast lacking PDR1 and PDR3 efflux regulators; 310,000 compounds, 0.32% hits;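 active means every replicate shows inhibition above about 80%, whatever the replicate mean, limit read from the data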
ARNT-TACC3 inh: disruptors of ARNT/TACC3 protein interaction, primary screen, biochemical, AlphaScreen, single concentration | AlphaScreen His-ARNT PAS-B/GST-TACC3 binding, luminescence; TACC3 fragment carries E629A point mutation | inhibition, % at 9.99 µM | 390,000 compounds, 0.66% hits;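 active means mean inhibition of replicates at least 50% and at least half of replicates each reaching 50%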
Each line names hits and unclear results; the compound was inactive in the other large screens; ! = a repeat was not active.

O=C(Oc1cccc(-n2cnnn2)c1)c1ccccc1Cl	CASP6 VEID inh 46 (no result: NSD2 inh)
Cc1sc(NC(=O)c2ccco2)c(C(=O)c2ccc(Cl)cc2)c1C	SIRT5 block 16
CSc1nc2ccc(S(=O)(=O)NC3CCCCC3)cc2s1	PfHsp90 set2 104 (no result: SIRT5 block, CASP6 VEID inh)
O=C(Oc1cccc(C(=S)N2CCOCC2)c1)c1ccc([N+](=O)[O-])cc1[N+](=O)[O-]	SIRT5 block 101
CC(C)c1cn(CC[C@H]2CC[C@@H](NS(=O)(=O)Cc3ccccc3)[C@H](CO)O2)nn1	none (no result: NSD2 inh, PfHsp90 set2)
COCC(=O)N1[C@H](CO)[C@H]2c3ccccc3N(C(=O)Nc3ccccc3F)C[C@H]21	none (no result: NSD2 inh, PfHsp90 set2)
O=C(O)C(Oc1ccc(Cl)cc1)c1ccc(Cl)cc1 (centres undefined)	none
O=C(c1cc(COc2ccc(F)cc2F)on1)N1CC[C@@H]2CCCC[C@H]2C1	none
O=C(Nc1ccc(Cl)c(Cl)c1)N[C@@H]1CC[C@H](CCn2cc(C3CC3)nn2)O[C@H]1CO	SIRT5 block 27.3 (no result: NSD2 inh, PfHsp90 set2)
C[C@H]1CN([C@@H](C)CO)C(=O)Cc2cc(NC(=O)Cn3cnnn3)ccc2O[C@@H]1CN(C)S(=O)(=O)c1ccc(Cl)cc1	none (no result: NSD2 inh, PfHsp90 set2)
O=[N+]([O-])c1ccc(S(=O)(=O)N(CC(O)CN2CCCCC2)c2ccccc2)cc1 (centres undefined)	none
CCCNC(=O)Nc1ccc2c(c1)OC[C@H](C)N(Cc1ccncc1)C[C@H](C)[C@H](OC)CN(C)C2=O	none (no result: NSD2 inh, PfHsp90 set2, ARNT-TACC3 inh)
Cc1ccccc1S(=O)(=O)N[C@H]1CC[C@H](CCNS(=O)(=O)c2cccc(F)c2)O[C@H]1CO	none (no result: NSD2 inh, PfHsp90 set2)
Clc1ccc2[nH]c3c(c2c1)CCc1cn[nH]c1-3	PfHsp90 set2 110 (no result: SIRT5 block, CASP6 VEID inh)
COc1ccccc1C1CC(c2ccc(Br)cc2)=NN1C(=O)c1cccnc1 (centres undefined)	none (no result: SIRT5 block, CASP6 VEID inh)
COC(=O)C1=C(C)N(Cc2ccccc2C(F)(F)F)C(=NCc2ccc3c(c2)OCO3)NC1c1ccccc1 (centres undefined)	SIRT5 block 17 (no result: PfHsp90 set2, ARNT-TACC3 inh)
Cc1ccc(S(=O)(=O)N(C)C[C@H]2Oc3c(NC(=O)NC4CCCCC4)cccc3C(=O)N([C@@H](C)CO)C[C@H]2C)cc1	none (no result: NSD2 inh, PfHsp90 set2)
CN1CCCc2cc(C=O)ccc21	none (no result: SIRT5 block, CASP6 VEID inh)
O=C(C[n+]1ccccc1)N/N=C/c1cc(Br)cc(Br)c1O	ARNT-TACC3 inh 64.2 (no result: SIRT5 block, CASP6 VEID inh)
O=C(C[C@@H]1C=C[C@@H](NC(=O)C2CCOCC2)[C@@H](CO)O1)Nc1ccccc1	none (no result: NSD2 inh, PfHsp90 set2, ARNT-TACC3 inh)
COc1ccc(CC(=O)Nc2ccc(C(=O)NCC(C)C)cc2)cc1	SIRT5 block 18.1 (no result: PfHsp90 set2)
O=c1cc(CSc2nnnn2-c2ccc(O)cc2)nc2sccn12	SIRT5 block 38.3
C[C@H](CO)N1C[C@H](C)[C@H](CN(C)Cc2ccncc2)Oc2ncc(C#CCN(C)C)cc2C1=O	SIRT5 block 41! (no result: NSD2 inh, PfHsp90 set2)
COCC(=O)N1CC2(C1)CN(Cc1cccc(OC)c1)[C@H](CO)c1c2c2ccc(OC)cc2n1C	none (no result: NSD2 inh, CASP6 VEID inh, PfHsp90 set2, ARNT-TACC3 inh)
COc1ccc(CN2C[C@H](C)[C@@H](OC)CN(C)C(=O)c3ccc(NC(=O)c4nc5ccccc5s4)cc3OC[C@@H]2C)cc1	SIRT5 block 102 (no result: NSD2 inh, PfHsp90 set2)
CCN(CC)C(=O)[C@H]1C[C@H](CC(=O)NCc2cccc(C(F)(F)F)c2)C(=O)N2CCc3c([nH]c4cc(CCC(=O)N(C)C)ccc34)[C@]12C	none (no result: NSD2 inh)
COc1ccc2c3c(n(C)c2c1)[C@@H](CO)N(C(=O)c1ccc(F)cc1)CC31CCN(C(=O)c2ccc(F)cc2)CC1	none (no result: NSD2 inh, CASP6 VEID inh, PfHsp90 set2, ARNT-TACC3 inh)
NC(=O)C1CCN(c2ccc3c(c2)S(=O)(=O)c2ccccc2C3=O)CC1	none (no result: SIRT5 block, NSD2 inh)
C[C@@H]1CN([C@H](C)CO)C(=O)c2c(c3ccccc3n2C)-c2ccccc2CO[C@H]1CN(C)S(=O)(=O)c1ccc(C(F)(F)F)cc1	SIRT5 block 25 (no result: NSD2 inh, PfHsp90 set2, ARNT-TACC3 inh)
C[C@H]1CN([C@@H](C)CO)S(=O)(=O)c2ccc(-c3cccc(C#N)c3)cc2O[C@@H]1CN(C)C(=O)Nc1cc(F)ccc1F	none (no result: NSD2 inh, PfHsp90 set2)
CC1=CC(c2ccccc2)=NS(=O)(=O)N1	none (no result: NSD2 inh)
CCc1ccc(S(=O)(=O)N(C(=O)c2ccncc2)c2ccc(OC(=O)c3ccncc3)cc2)cc1	PfHsp90 set2 101 (no result: SIRT5 block, CASP6 VEID inh)
O=C(Oc1ccc(N(C(=O)c2ccncc2)S(=O)(=O)c2ccc(Cl)cc2)cc1)c1ccncc1	PfHsp90 set2 inconclusive
C[C@@H]1CN([C@H](C)CO)S(=O)(=O)c2ccc(Br)cc2O[C@H]1CN(C)Cc1cccc(C(=O)O)c1	none (no result: NSD2 inh, PfHsp90 set2)
COc1ccccc1NC(=O)N[C@@H]1CC[C@H](CCn2cc(-c3ccccc3)nn2)O[C@H]1CO	none (no result: NSD2 inh, PfHsp90 set2)
C[C@@H]1CCCCO[C@H](CN(C)S(=O)(=O)c2ccc(Cl)cc2)[C@@H](C)CN([C@H](C)CO)C(=O)c2cc(NC(=O)Nc3ccc(F)cc3)ccc2O1	SIRT5 block 16 (no result: NSD2 inh, PfHsp90 set2)
Cc1noc(C)c1S(=O)(=O)N(C)C[C@@H]1OCCCC[C@H](C)Oc2ccc(NS(=O)(=O)c3cn(C)cn3)cc2C(=O)N([C@H](C)CO)C[C@@H]1C	none (no result: NSD2 inh, PfHsp90 set2)
O=C(COc1ccc2c(c1)OCO2)Nc1ccc(Cl)cn1	SIRT5 block 25.7
CC(C)NC(=O)N(C)C[C@H]1Oc2ncc(C#CCc3ccccc3)cc2C(=O)N([C@@H](C)CO)C[C@@H]1C	SIRT5 block 16 (no result: NSD2 inh, PfHsp90 set2)
CCCNC(=O)N1CC2(CN(Cc3cccc(OC)c3)C2)c2c(n(C)c3cc(OC)ccc23)[C@H]1CO	none (no result: NSD2 inh, PfHsp90 set2, ARNT-TACC3 inh)
CCCCNc1nc(N)ncc1[N+](=O)[O-]	SIRT5 block 30 (no result: ARNT-TACC3 inh)
CCCC1COC(Cn2cncn2)(c2ccc(C)cc2)O1 (centres undefined)	PfHsp90 set2 99
COc1ccccc1C#Cc1cnc2c(c1)C(=O)N([C@@H](C)CO)C[C@H](C)[C@@H](CN(C)C)O2	SIRT5 block 31 (no result: NSD2 inh, PfHsp90 set2)
C[C@@H]1CN([C@H](C)CO)C(=O)c2c(c3ccccc3n2C)-c2ccccc2CO[C@@H]1CN(C)S(=O)(=O)c1ccc(C(F)(F)F)cc1	SIRT5 block 32 (no result: NSD2 inh, PfHsp90 set2, ARNT-TACC3 inh)
C[C@H](CO)N1C[C@H](C)[C@@H](CN(C)Cc2cccc(C(=O)O)c2)Oc2cc(C#CCC3CCCC3)ccc2S1(=O)=O	SIRT5 block 15.9 (no result: NSD2 inh, CASP6 VEID inh, PfHsp90 set2)
COc1ccc(CNC(=O)C2CCN(S(=O)(=O)c3ccc4nc5c(c(C(=O)O)c4c3)CCCC5)CC2)cc1	CASP6 VEID inh 54.0 (no result: PfHsp90 set2, ARNT-TACC3 inh)
O=C(NCCc1ccccc1)c1cc(S(=O)(=O)N2CCOCC2)ccc1F	none (no result: SIRT5 block, NSD2 inh, CASP6 VEID inh)
C#CCOCCOCCOCCNc1nc(N2CCN(C(=O)CCCCCCCCCCNC(=O)Cn3cc(C[C@@H](C)O)nn3)CC2)nc(N2CCN(C(=O)CCCCCCCCCCNC(=O)[C@@H](CCC(=O)O)n3cc(CCCCCN)nn3)CC2)n1	none (no result: NSD2 inh)
C[C@@H]1CCCCO[C@H](CN(C)C(=O)C2CCCCC2)[C@H](C)CN([C@@H](C)CO)C(=O)c2cc(NC(=O)Nc3ccc(F)cc3)ccc2O1	SIRT5 block 15.6 (no result: NSD2 inh, PfHsp90 set2)
COc1ccc(-c2ccc3c(c2)O[C@H](CN(C)Cc2ccccc2C(=O)O)[C@H](C)CN([C@H](C)CO)S3(=O)=O)cc1	none (no result: SIRT5 block, NSD2 inh, PfHsp90 set2)
O=c1c2c([N+](=O)[O-])cc([N+](=O)[O-])cc2sn1Cc1ccccc1	SIRT5 block 20.4 (no result: NSD2 inh)
